Data: PubChem BioAssay (NCI)
About 83,000 compounds went through this panel and 20% of them were active in at least one assay; those are over-represented in the sample as a whole.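 The test compound was applied at a single concentration to cells in 96-well plates for 48 hours, and percent growth was recorded.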 Unmarked numbers belong to inactive results. The source made the active and inactive calls. The calls were made as follows: active = growth percent below 10; inactive = the rest.

Columns and labels:
Assay in all cases: NCI-60 one-dose screen, 48 h (100 = growth as untreated, 0 = no growth, -100 = all killed)
Details in all cases: 10 µM unless noted
T-47D breast = test system: T-47D breast
BT-549 breast = test system: BT-549 breast
MDA-MB-435 melanoma = test system: MDA-MB-435 melanoma
SW-620 colon = test system: SW-620 colon
MCF7 breast = test system: MCF7 breast
HCT-116 colon = test system: HCT-116 colon
HCC-2998 colon = test system: HCC-2998 colon
KM12 colon = test system: KM12 colon

Row | Structure (SMILES) | growth (T-47D breast) | growth (BT-549 breast) | growth (MDA-MB-435 melanoma) | growth (SW-620 colon) | growth (MCF7 breast) | growth (HCT-116 colon) | growth (HCC-2998 colon) | growth (KM12 colon)
1 | CC[C@H](C)C(=O)O[C@H]1CCC=C2C=C[C@H](C)[C@H](CC[C@@H]3CC=CC(=O)O3)[C@H]21 | 83.5% | 87.5% | 86% | 85.9% | 72.3% | 48.5% | 101% | 72.5%
2 | COc1cccc(Cc2cc(-c3ccccc3)nn(CC(=O)c3ccccc3)c2=O)c1 | 72.5% | 64.5% | 61.2% | 55.1% | 45.9% | 68.9% | 84.7% | 57.8%
3 | Cc1nc2cnc(N)c(C#Cc3cncc(C(=O)Nc4ccc(CN5CCN(C)CC5)c(C(F)(F)F)c4)c3)c2nc1C | 45.2% | 35.6% | 0.973% (active) | -20.9% (active) | 1.7% (active) | 0.345% (active) | 11.5% | -17.4% (active)
4 | CN(C)CCNc1nc2ccccc2c2c(=O)c3cc(F)ccc3sc12 | 66.1% | 64.4% | 1.18% (active) | -48% (active) | 34.3% | -11.2% (active) | -64.5% (active) | 8.53% (active)
5 | CN1C(=O)N(C)C2Nn3c(s/c(=C\c4ccccc4)c3=O)=NC21 (centres undefined) | 98.2% | 97.1% | 85.9% | 96.9% | 87.1% | 88.8% | 104% | 97.5%
6 | O=C1c2ccccc2NC(n2sc3ccccc3c2=O)N1c1ccccc1 (centres undefined) | 96.4% | 104% | 111% | 104% | 94.3% | 95.7% | 103% | 92.9%
7 | Cc1ccc(/C=C2\Oc3ccc(O)c(O)c3C2=O)cc1 | 47.3% | 43.1% | 82.4% | 30.7% | 31.6% | 17.8% | 70.2% | 77%
8 | N#Cc1ccc(NC(=O)c2sc3nc4c(cc3c2N)C(=O)CCC4)cc1 | 95.9% | 108% | 97.4% | 98.1% | 97.4% | 108% | 99.2% | 101%
9 | N#CC1=C(N)Oc2c(sc3c(Br)cccc23)C1c1ccc([N+](=O)[O-])cc1 (centres undefined) | 64.9% | 28.8% | -58.4% (active) | 18.1% | 10.2% | 8.77% (active) | 10.2% | 8.9% (active)
10 | O=C(S)CNC(=O)c1ccccc1 | 102% | 86.2% | 104% | 97.6% | 98.7% | 87.6% | 101% | 105%
11 | COc1ccc(CN2c3ccccc3CCc3ccccc32)cc1F | 47.1% | 54% | -49.4% (active) | 20.5% | 20.4% | 2.32% (active) | 30.7% | 16.5%
12 | Oc1c(I)cc(I)cc1CNCCCN(Cc1ccccn1)Cc1ccccn1 | -57% (active) | -73.2% (active) | -90.7% (active) | -61.9% (active) | -56.3% (active) | -87% (active) | -82.5% (active) | -85.1% (active)
13 | O=C(N/N=C/[C@H](O)[C@@H](O)[C@@H](O)[C@H](O)CO)c1ccc(NC(=O)c2cccnc2)cc1 | 100% | 106% | 106% | 108% | 94.8% | 108% | 117% | 106%
14 | COc1ccc(-c2[nH]c3ccc(OC)cc3c2/C=C(\C#N)S(=O)(=O)c2ccccc2)cc1 | 34.4% | 46.6% | 1.86% (active) | 32.8% | 7.23% (active) | 19.4% | -19.7% (active) | 10.8%
15 | COc1ccc(/C=C(\C#N)n2nnc3c(F)cccc32)cc1 | 16.1% | 45.4% | -78.4% (active) | 15.6% | 18.8% | 8.75% (active) | 1.33% (active) | 7.96% (active)
16 | COc1cccc(Oc2ccccc2NC(=O)CNC(=O)c2cccc3ccccc23)c1 | 62.3% [5 µM] | 50.7% [5 µM] | -20.5% [5 µM] (active) | 22.4% [5 µM] | 20.5% [5 µM] | 3.51% [5 µM] (active) | 25.5% [5 µM] | 13.5% [5 µM]
17 | O=c1ccc(N=Nc2ccc([N+](=O)[O-])cc2)ccc1O | 16.8% | 97.3% | 21.8% | 15.4% | 7.16% (active) | 32.3% | 22.3% | 16.7%
18 | CN1C(=O)CNC(=O)[C@H](NC(=O)c2nc3ccccc3cc2O)CSSC[C@H]1C(=O)NCCCc1nc2ccccc2cc1O | 78% | 75.8% | 44% | 48.2% | 55.1% | 70% | 74.7% | 27%
19 | O=C1NC(=O)C(c2ccccc2)(c2ccccc2)N1Cc1cn(-c2c3ccccc3nc3ccccc23)nn1 | 63.6% | 81.5% | 94.4% | 85.6% | 73.9% | 68.1% | 104% | 91.2%
20 | CCOC(=O)c1cn2ncnc(Oc3ccc(NC(=O)NCCN(CC)CC)c(Cl)c3)c2c1C | 45.4% | 81.9% | 9.11% (active) | 28.7% | 58.1% | 36.5% | 68.3% | 96.4%
21 | O=c1c2cc(F)ccc2sc2c(NCCCNCCO)nc3ccc(F)cc3c12 | 70.2% | 83.9% | -28.4% (active) | -39.7% (active) | 47.9% | -72.8% (active) | 1.69% (active) | 24.9%
22 | CCOC(=O)c1[nH]c(C)c(C(=O)OCc2ccccc2C#N)c1C | 103% | 50.5% | 9.9% (active) | 41.4% | 30.5% | 40.9% | 64.3% | 42.8%
23 | COc1cc(C2CC(c3ccc(N(C)C)cc3)=NN2C(C)=O)cc(OC)c1OC (centres undefined) | 31.7% | 45.1% | -65.6% (active) | 10.7% | 11.5% | 20.6% | 24.9% | 10.8%
24 | CC1=C(SCCC(=O)OC(C[Se]C2=C(C)C(=O)c3ccccc3C2=O)C(=O)NC(C)(C)C)C(=O)c2ccccc2C1=O (centres undefined) | -52.9% (active) | -96.2% (active) | -86.8% (active) | -80% (active) | -63.5% (active) | -70.9% (active) | -82.8% (active) | -94.6% (active)
25 | O=C(N/N=C/c1c(Cl)cccc1Cl)c1ccc(C(F)(F)F)nc1Nc1cccc(C(F)(F)F)c1 | -9.07% (active) | -5.79% (active) | 24.2% | 7.71% (active) | 1.97% (active) | -19.6% (active) | -29.2% (active) | 8.17% (active)
26 | COc1ccc([C@H]2c3cc(OC)c(OC)cc3C=C(C=O)C2CO)cc1OC (some centres undefined) | 45.2% | 58.6% | -24% (active) | 21.5% | 18.5% | 23.8% | 58.4% | 21%
27 | Cc1ccc(S(=O)(=O)N/N=C/C2(c3ccccc3)CC2)cc1 | 101% | 102% | 104% | 97.1% | 88.6% | 98.7% | 111% | 107%
28 | Cc1nc2ccccc2c(/C=C/c2ccc(Cl)cc2)c1C(=O)/C=C/c1cccs1 | 50.1% | 90.9% | 89.3% | 72.4% | 41.9% | 33.9% | 73.5% | 81.5%
